From PubChem
TSG101-PTAP inh = qHTS Assay for Iinhibitors of HIV-1 Budding by Blocking the Interaction of PTAP/TSG101; 340,000 tested, under 10 active; Tumor susceptibility gene 101 protein (Homo sapiens), Q99816; Potency, µM (doses to about 115 µM), for the others: at the top dose activity change, negative = inhibition, usual class: inhibitors; AID 493005, 2010; Fluorescence polarization, FITC-PTAP peptide / Tsg101 binding; active means well fitted inhibition curve with a large enough effect in the main read-out, with a control signal flat, not every such curve was filed as active; inconclusive means small, poorly fitted or top-dose-only effect, or effect the other way, or a change in a side signal; inactive means no such curve, though single readings can be large or run the other way; further: potency means the concentration at half of the fitted maximal effect; % of control where 0% means no effect
Target sequence (Q99816 whole entry, looked up): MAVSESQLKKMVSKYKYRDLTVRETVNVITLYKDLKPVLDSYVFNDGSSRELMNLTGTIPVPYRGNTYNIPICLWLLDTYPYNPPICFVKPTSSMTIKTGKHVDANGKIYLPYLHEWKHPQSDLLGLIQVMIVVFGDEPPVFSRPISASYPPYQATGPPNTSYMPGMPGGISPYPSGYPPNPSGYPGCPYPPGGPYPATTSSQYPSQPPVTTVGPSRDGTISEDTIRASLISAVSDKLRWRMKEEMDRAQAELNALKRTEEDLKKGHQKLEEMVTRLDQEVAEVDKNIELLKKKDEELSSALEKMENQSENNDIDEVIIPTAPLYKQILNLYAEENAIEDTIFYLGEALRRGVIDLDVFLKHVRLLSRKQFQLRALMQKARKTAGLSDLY
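FP read-out: FITC-PTAP peptide, 50 nM final, binding Tsg101 binding domain, 10 uM final; 20 min, r.t.; 10 mM HEPES pH 7.5, 0.15 M NaCl, 0.01% Tween 20, 3 mM EDTA, 0.1 mM TCEP.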
Rango complex inh = qHTS Assay for Inhibitors of Rango (Ran-regulated importin-beta cargo) - Importin beta complex formation | Potency, µM (doses to about 92.2 µM), without a hit: at the highest dose inhibition of complex formation | AID 540263, 2011 | Rango CFP/YFP FRET sensor + importin beta, 45 min | 0.031% of 340,000 active | Importin subunit beta-1 (Homo sapiens), Q14974;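 further: potency means the concentration at half of the fitted maximal effect; 0% = DMSO wells and 100% = buffer wells lacking importin beta; nearly all actives have a fitted effect of over 15% in size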
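Inhibition scored from the CFP 486 nm/YFP 530 nm FRET ratio 45 min after adding 0.125 microM importin beta to 50 nM Rango biosensor preincubated 5 min with compound (room temperature, PBS with DTT, Tween-20, BSA). No-importin wells as positive control.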
Rango release inh = qHTS Assay for Inhibitors of RanGTP induced Rango (Ran-regulated importin-beta cargo) - Importin beta complex dissociation; Biochemical FRET Rango-importin beta, RanGTP-induced dissociation; Potency, µM (highest dose often 46.1 µM), for inactives: at the top dose activity change, negative = inhibition; 0.071% of 340,000 active; AID 540253, 2011; further: potency means the concentration at half of the fitted maximal effect; % of control where 0% means no effect; nearly all actives have a fitted effect of over 45% in size
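Rango/importin beta premix (0.1/0.25 uM final), PBS + 1 mM DTT + 0.02% Tween-20 + 0.1% BSA; cpd 5 min RT; FRET pre-read; + RanGTP-RCC1 (0.6 uM Ran, 2 mM GTP, 0.2 uM RCC1); 45 min RT; FRET post-read, ex 430, em 486/530 nm.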
Mm-Cpn inhibitor = Inhibitors of TCP-1 ring complex (TRiC) of Methanococcus maripaludis (MmCpn): qHTS. 0.031% of 330,000 active. Potency, µM (doses to about 76.9 µM), without a hit: at the highest dose activity, negative = inhibition, most hits filed as inhibitors. purified Mm-Cpn ATPase, ADP Transcreener TR-FRET; active means well fitted inhibition curve with a large enough effect; inconclusive means small, poorly fitted or top-dose-only effect; further: potency means the concentration at half of the fitted maximal effect; on the % scale 0 is the no-effect control and ±100 the full control effect; nearly all actives have a fitted effect of over 80% in size
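Eu-cryptate anti-ADP/ADP-d2 competition gives a ratio inversely related to ADP. Enzyme at 25 nM was pre-exposed to compound for 10 min, then given 10 uM ATP for 30 min, 37°C throughout.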
D3 ag = qHTS of D3 Dopamine Receptor Agonist: qHTS. D(3) dopamine receptor (Homo sapiens), P35462. D3R DiscoveRx beta-arrestin cells, luminescence, 90 min. max activation, %. 0.58% of 410,000 active; in the data active means max activation above about 30%; further: 0% is about no effect
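Cells at 1500/well, incubated overnight, then treated with pinned compounds (dopamine as control) for 90 min at 37 degrees C. DiscoveRx reagent added for 30 - 60 minutes at room temperature; luminescence read.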
DRD3 antagonist = qHTS of D3 Dopamine Receptor Antagonist: qHTS. D(3) dopamine receptor (Homo sapiens), P35462. D3R cells, DiscoveRx beta-arrestin luminescence, antagonist mode; active compounds read low. max response, negative = inhibition, %. 2.5% of 360,000 active. AID 652054, 2013; in the data active means max response below about -50%; inconclusive means no clear call, values can overlap the other calls; further: on the % scale 0 is the no-effect control and ±100 the full control effect
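Cells plated overnight at 1500 cells/well, then exposed to library compounds with dopamine controls for 90 minutes at 37 degrees C. DiscoveRx reagent added for 30–60 minutes at room temperature; luminescence read, quantitative HTS format.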
The depositor's hits bear a star; ? = inconclusive; · = no result given. Most compounds without a hit are left out; they make up all but 2.9% or so of the library. Unless noted, the call rests on the fitted dose curve.

SMILES | TSG101-PTAP inh | Rango complex inh | Rango release inh | Mm-Cpn inhibitor | D3 ag | DRD3 antagonist
Cc1ccc(S(=O)(=O)Nc2nncs2)cc1 | -4% | -3% | 7% | 1% | -1 | -60*
CC(C)C[C@H](NC(=O)c1nc[nH]c1C(=O)N1CCNCC1)C(=O)OC(C)(C)C | -1% | 4% | -3% | -1% | -17 | -54*
CCc1nnc(N/N=C/c2cc(Br)c(O)cc2O)n1N | 3% | ? | -30% | -1% | -2 | 6
COc1ccc(Cl)cc1NS(=O)(=O)c1cccc(C(=O)NC2CCN(Cc3ccccc3)CC2)c1 | 0% | 2% | 2% | · | -25 | -104*
O=[N+]([O-])c1cccc2nc(-c3ccccc3)c(-c3ccccc3)nc12 | -2% | -1% | -8% | 0% | -21 | -5
COc1ccc(N2CC3=C(C2=O)C(c2ccc(O)c(OC)c2)NC(=O)N3C)cc1 (stereo not given) | · | · | · | · | 0 | ·
COc1ccc(C(=O)Nc2ccccc2C(=O)NC(C(=O)NCc2ccco2)C(C)C)cc1 (stereo not given) | -1% | -1% | -6% | -2% | 8 | -61*
Cc1ccc(CNC(=O)CN2CCCC(C)C2)cc1 (stereo not given) | -10% | -4% | -13% | 1% | -6 | -71*
O=C1CC(c2ccccc2)CC(O)=C1C=NCc1ccccc1 (stereo not given) | -6% | 0% | -8% | -1% | -11 | -14
Cc1cc(C)nc(Nc2ccccc2Cl)n1 | 0% | -2% | 0% | 2% | -15 | -70*
CCc1ccc(C2=C(C)C(N3CCC(C(=O)NCCc4ccco4)CC3)=NS2(=O)=O)cc1 | · | · | · | · | -7 | ·
CN1CCc2c(sc(/N=C/c3cc(C(C)(C)C)ccc3O)c2C#N)C1 | -6% | ? | -19% | 2% | 11 | -54*
COc1ccc(S(=O)(=O)NCC(c2ccco2)S(=O)(=O)c2cccs2)cc1F (stereo not given) | · | · | · | · | 1 | ·
Cc1cccc(C)c1NC(=O)C(c1ccc(C#N)cc1)n1c(=O)c(-c2ccccc2)nc2ccccc21 (stereo not given) | · | · | · | · | -19 | -60*
FC(F)(F)COCC(F)(F)F | · | · | · | · | 5 | ·
CCCCC1=CC2=CC(=O)C(C)(OC(=O)CC)C(=O)C2=CN1Cc1ccc(OC)cc1 (stereo not given) | 4% | ? | 8.2µM* | -3% | -16 | -14
O=[N+]([O-])c1ccc2n[nH]nc2c1 | -2% | 6% | 11% | 1% | -5 | -70*
CC1(C(=O)Nc2ccc(F)cc2F)CCN1C(=O)Cc1ccc(Cl)cc1Cl (stereo not given) | · | · | · | · | 78* | 16
Cc1oc(-c2cccc(Br)c2)nc1Cn1c(SCc2cccc(F)c2)nc2cccnc21 | · | · | · | · | 4 | ·
Nc1nnc(SCC(=O)OCC(=O)c2ccccc2)s1 | 1% | 2% | -6% | 2% | 7 | -20
O=C(C1CCCN(Cc2ccccc2)C1)N1CCc2ccccc2C1 (stereo not given) | -1% | -2% | 9% | -1% | -45 | -89*
O=C(c1cccc(C(=O)N(c2ccccn2)C2CCCCC2)c1)N(c1ccccn1)C1CCCCC1 | -3% | 2% | 0% | 0% | -10 | -54*
Cc1ccc(-c2ccc(=O)n(CC(=O)NCCCN3CCCCC3C)n2)cc1 (stereo not given) | -9% | 0% | 5% | 2% | -13 | 0
Cn1cc(SCC(=O)NCCc2ccccc2)c2ccccc21 | -5% | 3% | 4% | 2% | 3 | 2
CC1(C)N=C(c2cccc(F)c2)C(=O)N1 | -4% | 2% | -7% | -1% | 43* | 16
SMILES | TSG101-PTAP inh | Rango complex inh | Rango release inh | Mm-Cpn inhibitor | D3 ag | DRD3 antagonist
COc1ccccc1NS(=O)(=O)c1ccc(NN=C2CCCCC2)c([N+](=O)[O-])c1 | 1% | -2% | 10% | -10% | -7 | -61*
O=C(NCCN1CCC(n2c(=O)[nH]c3ccccc32)CC1)c1ccc(F)cc1F | · | · | · | · | -14 | -109*
Cc1ccc(NC(=O)CCC(=O)N/N=C/c2cc([N+](=O)[O-])ccc2O)cc1 | -1% | 3% | -18% | 1% | -8 | -21
Cc1cccc(-c2nc3c4ccccc4n(Cc4cccc(Cl)c4)c(=O)n3n2)c1 | · | · | · | · | -6 | ·
CCOc1ccc(NC(=O)c2cnc3sc(N4CCOCC4)nn3c2=O)cc1 | · | · | · | · | -14 | ·
CC(C)CC1Nc2ncnc(N3CCN(c4ccccn4)CC3)c2N(Cc2ccccc2)C1=O (stereo not given) | -3% | -1% | -16% | 2% | -9 | -23
CC(C)C1C(C#N)=C(N)SC(N)=C1C#N | -7% | -1% | -10% | -2% | -6 | ?
CCOC(=O)CSc1nc2sc3c(c2c(=O)n1-c1ccccc1)CCN(C)C3 | -5% | ? | ? | -1% | -8 | 9
CCC(=S)/C=C1\Sc2ccccc2N1CCCS(=O)(=O)O | -3% | 0% | -7% | -1% | 7 | -63*
S=C(S)OC1CC2CC1C1CCCC21 (stereo not given) | -1% | -2% | 11% | · | 11 | -80*
CCN(CC)S(=O)(=O)c1ccc(C(=O)OCC(=O)NCCN2C(=O)CSC2=O)cc1 | -1% | -1% | 7% | 1% | -2 | ?
Cc1ccc(Cl)cc1NC(=O)Cn1c(=O)c2ccccc2n2nncc12 | · | · | · | · | -5 | ·
CCCn1c2ccccc2c2nc3ccccc3nc21 | -4% | ? | ? | 0% | -1 | 0
Cc1cccc(NC(=O)NCCN2CCN(c3ccccc3)CC2)c1C | -5% | 0% | 1% | -3% | 8 | -71*
COc1ccc(C(=O)NC(=S)Nc2cc(C)ccn2)cc1[N+](=O)[O-] | -4% | 0% | -20% | 1% | 0 | -25
O=C(O)c1cccc(NC(=S)NC(=O)c2cncc(Br)c2)c1 | -7% | 3% | -8% | · | -11 | -63*
Cc1ccc(S(=O)(=O)NCc2nc(-c3cccc(C)c3)no2)cc1 | · | · | · | · | -13 | ·
Cc1ccc(OCC(O)CN2CCN(c3ccccn3)CC2)c(C)c1 (stereo not given) | 0% | -2% | -5% | 1% | 45* | -26
